From PubChem BioAssay (EPA / NIEHS) come the findings set out here.

SMILES strings stand for the structures. The source made the active and inactive calls. The calls were made as follows: active = hit-call score of the fitted dose curve at least 0.9, where 1 is the maximum; inactive = score below 0.9.

Holding throughout (settings): mRNA level, 48 h; actives raise or lower the signal
Read-out in experiment [1]: Cytochrome P450 7A1 (Homo sapiens) (UniProt P22680)
Description: LTEA_HepaRG_CYP7A1: Life Technologies and Expression Analysis (LTEA) Assay for Cytochrome P450 7A1 (CYP7A1) using HepaRG (AID 2283496). Put shortly: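 HepaRG cells plated 48 h, then switched to serum-free induction medium and exposed in duplicate for 48 h to 8-point half-log series from 100 uM in 0.5% DMSO. CYP7A1 mRNA by qRT-PCR (TaqMan), normalized to ACTB/GAPDH/POLR2A; bidirectional fit versus DMSO.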

Read-out in experiment [2]: Glutathione S-Transferase (GSTA2), GSTA2 (gene 2939)
Kind of experiment: LTEA_HepaRG_GSTA2: Life Technologies and Expression Analysis (LTEA) Assay for Glutathione S-Transferase (GSTA2) using HepaRG (AID 2283497). The essentials:
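Human HepaRG cells, plated 48 h, then exposed in serum-free induction medium for 48 h to eight half-log concentrations up to 100 uM in 0.5% DMSO, duplicate. GSTA2 mRNA by qRT-PCR, normalized to ACTB/GAPDH/POLR2A; bidirectional fit versus DMSO.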

Read-out in experiment [3]: growth arrest and DNA damage 45 (GADD45G), GADD45G (gene 10912)
Description: LTEA_HepaRG_GADD45G: Life Technologies and Expression Analysis (LTEA) Assay for growth arrest and DNA damage 45 (GADD45G) using HepaRG (AID 2283499). Put shortly:
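Differentiated human HepaRG cells in serum-free induction medium were exposed for 48 h to 8 half-log concentrations up to 100 uM in 0.5% DMSO, in duplicate. GADD45G mRNA was measured by TaqMan qRT-PCR, normalised to ACTB, GAPDH and POLR2A, and fitted bidirectionally against DMSO.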

Read-out in experiment [4]: Glutamate-cysteine ligase regulatory (GCLM), GCLM (gene 2730)
Kind of experiment: LTEA_HepaRG_GCLM: Life Technologies and Expression Analysis (LTEA) Assay for Glutamate-cysteine ligase regulatory (GCLM) using HepaRG (AID 2283500). Put shortly:
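Differentiated HepaRG cells exposed 48 h in serum-free induction medium to eight half-log concentrations up to 100 uM (0.5% DMSO). GCLM mRNA by TaqMan qRT-PCR, normalized to ACTB, GAPDH and POLR2A; bidirectional fit versus DMSO.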

Read-out in experiment [5]: Glutathione S-transferase M3 (GSTM3), GSTM3 (gene 2947)
Description: LTEA_HepaRG_GSTM3: Life Technologies and Expression Analysis (LTEA) Assay for Glutathione S-transferase M3 (GSTM3) using HepaRG (AID 2283501). The essentials:
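Differentiated HepaRG cells in serum-free induction medium were exposed in duplicate for 48 h to 8 half-log concentrations up to 100 uM in 0.5% DMSO. GSTM3 mRNA was measured by TaqMan qRT-PCR, normalized to ACTB/GAPDH/POLR2A, and fitted bidirectionally versus DMSO.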

Read-out in experiment [6]: Heat shock 70 kDa protein 1 (HSPA1A), gene 3303
Description: LTEA_HepaRG_HSPA1A: Life Technologies and Expression Analysis (LTEA) Assay for Heat shock 70 kDa protein 1 (HSPA1A) using HepaRG (AID 2283502). The essentials: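 Human HepaRG cells in serum-free induction medium were exposed in duplicate for 48 h to 8 half-log concentrations, highest 100 uM, in 0.5% DMSO. HSPA1A mRNA read by TaqMan qRT-PCR, normalized to ACTB, GAPDH, POLR2A, fitted bidirectionally against DMSO.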

Read-out in experiment [7]: Hypoxia-inducible factor 1-alpha (Homo sapiens) (UniProt Q16665)
Kind of experiment: LTEA_HepaRG_HIF1A: Life Technologies and Expression Analysis (LTEA) Assay for Hypoxia-inducible factor 1 (HIF1A) Trancription factor using HepaRG (AID 2283503). Put shortly: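 Differentiated HepaRG cells in serum-free induction medium exposed 48 h, in duplicate, to 8-point half-log series from 100 uM in 0.5% DMSO. HIF1A mRNA measured by TaqMan qRT-PCR, normalized to ACTB/GAPDH/POLR2A, fitted bidirectionally versus DMSO.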

Read-out in experiment [8]: 3-Hydroxy-3-Methylglutaryl-CoA Synthase 2 (HMGCS2), HMGCS2 (gene 3158)
Kind of experiment: LTEA_HepaRG_HMGCS2: Life Technologies and Expression Analysis (LTEA) Assay for 3-Hydroxy-3-Methylglutaryl-CoA Synthase 2 (HMGCS2) using HepaRG (AID 2283504). Put shortly:
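Differentiated human HepaRG cells were exposed in duplicate for 48 h in serum-free induction medium to eight concentrations (top 100 uM, half-log steps, 0.5% DMSO). HMGCS2 mRNA was quantified by TaqMan qRT-PCR, normalised to ACTB, GAPDH and POLR2A, then fitted bidirectionally against DMSO.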

Read-out in the next experiment: HGF (gene 3082)
Kind of experiment: LTEA_HepaRG_HGF: Life Technologies and Expression Analysis (LTEA) Assay for Hepatocyte Growth Facto (HGF) using HepaRG (AID 2283505). The essentials:
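Differentiated human HepaRG cells in serum-free induction medium were exposed in duplicate for 48 h to eight concentrations (top 100 uM, half-log steps, 0.5% DMSO). HGF mRNA was quantified by qRT-PCR, normalized to ACTB, GAPDH and POLR2A.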

Read-out in experiment [9]: Insulin Like Growth Factor 1 (IGF1), IGF1 (gene 3479)
Description: LTEA_HepaRG_IGF1: Life Technologies and Expression Analysis (LTEA) Assay for Insulin Like Growth Factor 1 (IGF1) using HepaRG (AID 2283506). Put shortly:
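Differentiated HepaRG cells in serum-free induction medium, exposed 48 h in duplicate to 8 half-log concentrations up to 100 uM in 0.5% DMSO. IGF1 mRNA by Fluidigm qRT-PCR, normalised to ACTB, GAPDH and POLR2A.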

Read-out in experiment [10]: Intercellular Adhesion Molecule 1 (ICAM1), ICAM1 (gene 3383)
Kind of experiment: LTEA_HepaRG_ICAM1: Life Technologies and Expression Analysis (LTEA) Assay for Intercellular Adhesion Molecule 1 (ICAM1) using HepaRG (AID 2283507). The essentials: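 Differentiated HepaRG cells in serum-free induction medium were exposed in duplicate for 48 h to eight half-log concentrations up to 100 uM in 0.5% DMSO. Transcript levels were measured by qRT-PCR normalized to ACTB, GAPDH and POLR2A; bidirectional fits relative to DMSO.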

Read-out in experiment [11]: Insulin-like growth factor-binding protein 1 (IGFBP1), IGFBP1 (gene 3484)
Kind of experiment: LTEA_HepaRG_IGFBP1: Life Technologies and Expression Analysis (LTEA) Assay for Insulin-like growth factor-binding protein 1 (IGFBP1) using HepaRG (AID 2283508). The essentials:
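Differentiated human HepaRG cells in serum-free induction medium were exposed in duplicate for 48 h to eight concentrations, top 100 uM with half-log dilutions, in 0.5% DMSO. Transcript levels came from qRT-PCR normalised to ACTB, GAPDH and POLR2A, fitted bidirectionally against DMSO.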

Read-out in experiment [12]: Interleukin 6 (IL6), IL6 (gene 3569)
Kind of experiment: LTEA_HepaRG_IL6: Life Technologies and Expression Analysis (LTEA) Assay for Interleukin 6 (IL6) using HepaRG (AID 2283509). The essentials:
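Differentiated human HepaRG cells, plated 48 h then switched to serum-free induction medium, were exposed in duplicate for 48 h to eight half-log concentrations up to 100 uM in 0.5% DMSO. IL6 mRNA measured by qRT-PCR, normalized to ACTB/GAPDH/POLR2A.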

Read-out in experiment [13]: Interleukin 6 Receptor (IL6R), IL6R (gene 3570)
Kind of experiment: LTEA_HepaRG_IL6R: Life Technologies and Expression Analysis (LTEA) Assay for Interleukin 6 Receptor (IL6R) using HepaRG (AID 2283510). The essentials:
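Differentiated HepaRG cells, plated 48 h, then exposed in duplicate for 48 h in serum-free induction medium to 8 half-log concentrations (top 100 uM, 0.5% DMSO). IL6R mRNA measured by TaqMan qRT-PCR, normalized to ACTB/GAPDH/POLR2A; bidirectional fit vs DMSO.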

Read-out in experiment [14]: Potassium channel subfamily K member 1 (KCNK1), KCNK1 (gene 3775)
Description: LTEA_HepaRG_KCNK1: Life Technologies and Expression Analysis (LTEA) Assay for Potassium channel subfamily K member 1 (KCNK1) using HepaRG (AID 2283511). The essentials:
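Differentiated human HepaRG cells in serum-free induction medium were exposed in duplicate for 48 h to 8 half-log concentrations up to 100 uM in 0.5% DMSO. KCNK1 mRNA was measured by TaqMan qRT-PCR, normalized to ACTB, GAPDH and POLR2A, and fitted bidirectionally versus DMSO.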

Read-out in experiment [15]: Keratin 19 (KRT19), KRT19 (gene 3880)
Description: LTEA_HepaRG_KRT19: Life Technologies and Expression Analysis (LTEA) Assay for Keratin 19 (KRT19) using HepaRG (AID 2283512). Put shortly:
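Differentiated human HepaRG cells, plated 48 h, were exposed in duplicate for 48 h in serum-free induction medium to eight half-log concentrations up to 100 uM in 0.5% DMSO. KRT19 mRNA was quantified by qRT-PCR, normalized to ACTB, GAPDH and POLR2A, and fitted bidirectionally versus DMSO.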

Read-out in experiment [16]: JUN Transcription Factor, JUN (gene 3725)
Kind of experiment: LTEA_HepaRG_JUN: Life Technologies and Expression Analysis (LTEA) Assay for JUN Transcription Factor using HepaRG (AID 2283513). Put shortly:
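HepaRG cells, 48 h post-plating, exposed 48 h in serum-free induction medium to 8-point half-log series (top 100 uM, 0.5% DMSO), duplicate; mRNA by qRT-PCR (TaqMan, Fluidigm), normalized to ACTB/GAPDH/POLR2A; bidirectional fit vs DMSO.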

Read-out in experiment [17]: Lipase C (LIPC), LIPC (gene 3990)
Kind of experiment: LTEA_HepaRG_LIPC: Life Technologies and Expression Analysis (LTEA) Assay for Lipase C (LIPC) using HepaRG (AID 2283514). Put shortly: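 Differentiated human HepaRG cells in serum-free induction medium were exposed in duplicate for 48 h to eight concentrations (top 100 uM, half-log steps, 0.5% DMSO). LIPC mRNA was quantified by TaqMan qRT-PCR, normalized to ACTB, GAPDH and POLR2A, with bidirectional fitting versus DMSO.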

Read-out in experiment [18]: Lipoprotein lipase (LPL), LPL (gene 4023)
Kind of experiment: LTEA_HepaRG_LPL: Life Technologies and Expression Analysis (LTEA) Assay for Lipoprotein lipase (LPL) using HepaRG (AID 2283515). Put shortly: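 Differentiated human HepaRG cells in serum-free induction medium were exposed in duplicate for 48 h to eight half-log concentrations (top 100 uM) in 0.5% DMSO. LPL mRNA was quantified by TaqMan qRT-PCR, normalized to ACTB, GAPDH and POLR2A.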

Read-out in experiment [19]: Glutamate-cysteine ligase catalytic (GCLC), GCLC (gene 2729)
Description: LTEA_HepaRG_GCLC: Life Technologies and Expression Analysis (LTEA) Assay for Glutamate-cysteine ligase catalytic (GCLC) using HepaRG (AID 2283498). Put shortly:
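Differentiated human HepaRG cells, plated 48 h then switched to serum-free induction medium, were exposed in duplicate for 48 h to 8 half-log concentrations topping at 100 uM in 0.5% DMSO. GCLC mRNA was quantified by qRT-PCR against ACTB, GAPDH and POLR2A.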

Chain of Hypoxia-inducible factor 1-alpha (Homo sapiens) (Q16665 whole entry, looked up): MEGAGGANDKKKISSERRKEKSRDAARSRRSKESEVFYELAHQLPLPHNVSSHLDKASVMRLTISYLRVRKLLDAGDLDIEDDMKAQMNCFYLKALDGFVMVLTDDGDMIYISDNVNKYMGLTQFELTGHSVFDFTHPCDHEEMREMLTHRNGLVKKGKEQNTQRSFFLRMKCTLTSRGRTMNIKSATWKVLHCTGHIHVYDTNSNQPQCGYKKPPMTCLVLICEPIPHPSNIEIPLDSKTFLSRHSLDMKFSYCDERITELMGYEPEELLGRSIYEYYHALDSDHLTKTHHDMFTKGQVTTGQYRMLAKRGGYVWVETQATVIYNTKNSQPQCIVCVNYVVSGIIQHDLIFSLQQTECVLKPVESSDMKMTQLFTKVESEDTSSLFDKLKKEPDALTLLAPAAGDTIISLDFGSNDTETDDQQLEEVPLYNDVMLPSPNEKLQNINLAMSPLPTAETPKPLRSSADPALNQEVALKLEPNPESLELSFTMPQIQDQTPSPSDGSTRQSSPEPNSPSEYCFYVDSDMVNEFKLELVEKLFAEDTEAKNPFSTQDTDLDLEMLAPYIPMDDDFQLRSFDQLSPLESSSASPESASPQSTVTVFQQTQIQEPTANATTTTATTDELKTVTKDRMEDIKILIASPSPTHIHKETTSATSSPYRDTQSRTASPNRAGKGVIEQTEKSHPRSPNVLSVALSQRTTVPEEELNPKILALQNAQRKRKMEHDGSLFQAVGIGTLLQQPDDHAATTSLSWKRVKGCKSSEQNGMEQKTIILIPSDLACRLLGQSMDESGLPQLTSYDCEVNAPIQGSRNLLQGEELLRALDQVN

As for `COP(=O)(OC)SCn1c(=O)oc2cc(Cl)cnc21`, the compound was classed as inactive in experiment [1], in experiment [3], in experiment [4], in [5], in experiment [6] and in [7]. The compound was called inactive in [8], in experiment [9], in [10], in [11], in experiment [12] and in experiment [13]. Further, the compound was called inactive in experiment [14], in [15], in experiment [16] and in [18]. Moreover, the AC50 is 65 µM (active) in [2], 65.9 µM (active) with HGF (gene 3082) and 79.1 µM (active) in experiment [17].
Take `CSc1nc(NC(C)C)nc(NC(C)C)n1`: the half-maximal activity concentration (AC50) in experiment [1] is 50 µM (active); in experiment [2], 81.6 µM (active); in experiment [3] it was 64.7 µM (active); in experiment [8], 50 µM (active); in experiment [9] it was 20.7 µM (active). The outcome (in experiment [19]; in [4]; in experiment [6]; in [7]; with HGF (gene 3082); in experiment [10]) was inactive. The compound was called inactive in experiment [11], in experiment [12], in experiment [13], in [14], in experiment [15] and in experiment [16]. Further, the compound was called inactive in experiment [18].
Take `CCCOc1nn(C(=O)NS(=O)(=O)c2ccccc2C(=O)OC)c(=O)n1C`: the compound was classed as inactive in experiment [1], in [2], in experiment [19], in experiment [3], in experiment [4] and in experiment [5]. The result (in experiment [6]; in experiment [7]; in experiment [8]; in the experiment with HGF (gene 3082); in experiment [9]; in experiment [10]) was inactive. Moreover, the outcome in [11], in [12], in experiment [13], in experiment [14], in experiment [15] and in [16] was inactive. The outcome in [18] was inactive.
Regarding `CC(COc1ccc(Oc2ccccc2)cc1)Oc1ccccn1` (stereo not given), the values for the half-maximal activity concentration (AC50) in [1], in experiment [8] and in [9] were 19.9 µM (active), 12.6 µM (active) and 32.8 µM (active), respectively. Moreover, the result in [2], in [3], in experiment [4], in experiment [5], in [6] and in [7] was inactive. Besides, the call (with HGF (gene 3082); in experiment [10]; in experiment [11]; in experiment [12]; in [13]; in experiment [14]) was inactive. For the same compound, the compound was classed as inactive in experiment [15], in [16], in experiment [17] and in experiment [18].

The term AC50 denotes the midpoint of the concentration-response curve, whichever way the signal moves.
